# Shown are actives, neighbours in structure and some others; about 7.2% of the full set was active somewhere.
# VLA-4 inh – inhibition in a human VLA-4 binding assay | hit rate 0.2% among 330,000 | inhibition, % (about 7 µM as worked out from the volumes in the protocol) | AID 2557 | VLA-4 expressing cells, ligand binding flow cytometry; in the data active = inhibition above about 50%
# Target sequence (P13612 whole entry, looked up): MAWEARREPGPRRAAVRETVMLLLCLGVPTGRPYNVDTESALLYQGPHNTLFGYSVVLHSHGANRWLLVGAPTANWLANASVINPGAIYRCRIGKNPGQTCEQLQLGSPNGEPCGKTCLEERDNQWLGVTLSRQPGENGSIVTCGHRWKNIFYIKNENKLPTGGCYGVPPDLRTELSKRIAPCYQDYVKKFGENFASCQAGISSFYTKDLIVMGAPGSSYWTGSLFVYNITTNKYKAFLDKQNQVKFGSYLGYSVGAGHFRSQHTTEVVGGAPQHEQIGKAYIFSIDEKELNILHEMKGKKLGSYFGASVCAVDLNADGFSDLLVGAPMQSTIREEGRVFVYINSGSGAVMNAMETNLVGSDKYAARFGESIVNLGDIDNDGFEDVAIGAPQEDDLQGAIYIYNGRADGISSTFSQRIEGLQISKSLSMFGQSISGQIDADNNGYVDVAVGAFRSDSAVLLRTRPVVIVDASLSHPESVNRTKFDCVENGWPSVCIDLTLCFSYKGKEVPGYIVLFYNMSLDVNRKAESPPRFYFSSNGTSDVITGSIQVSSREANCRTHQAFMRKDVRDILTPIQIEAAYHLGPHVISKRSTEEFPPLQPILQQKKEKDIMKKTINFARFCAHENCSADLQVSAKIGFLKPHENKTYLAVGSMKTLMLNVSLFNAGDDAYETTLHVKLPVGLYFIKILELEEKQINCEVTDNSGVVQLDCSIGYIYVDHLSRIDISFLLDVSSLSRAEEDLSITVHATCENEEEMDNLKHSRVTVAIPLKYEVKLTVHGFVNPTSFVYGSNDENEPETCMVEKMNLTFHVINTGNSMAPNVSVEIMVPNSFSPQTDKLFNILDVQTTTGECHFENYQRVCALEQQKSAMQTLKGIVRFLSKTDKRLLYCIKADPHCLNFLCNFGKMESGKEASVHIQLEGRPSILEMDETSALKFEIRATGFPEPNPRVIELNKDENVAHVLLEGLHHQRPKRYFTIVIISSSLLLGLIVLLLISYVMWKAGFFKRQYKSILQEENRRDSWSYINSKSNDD
# AHR act – activates the human aryl hydrocarbon receptor; AID 2796; hit rate 2.5% among 320,000; P35869; AHR-responsive luciferase reporter cells, luminescence; activation, % at 5 µM; in the data active = activation above about 47%;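 also: 0% = vehicle wells and 100% = reference agonist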
# Efflux pump mplx – blocks antifungal efflux pumps in multiplex yeast assay. S. cerevisiae Candida pump triplex, Nile Red efflux. inhibition, % at 10 µM. hit rate 0.44% among 330,000. AID 485275;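 active = plate passing quality check with inhibition over a set limit, or well fluorescence over plate mean plus 4 SD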;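 also: Nile Red retained in pooled yeast measured as flow cytometry median fluorescence; 0% = buffer negative control and 100% = Enniatin B positive control; higher means more Nile Red kept so more efflux inhibition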
# ALR H2O2 inh – blocks human ALR sulfhydryl oxidase activity; purified ALR, DTT oxidation, H2O2 HRP-luminol luminescence; inhibition, % (test concentration not listed); hit rate 3.8% among 290,000; AID 485317;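 active = mean replicate inhibition above about 79%, with every replicate also reaching it, limit read from the data; inconclusive = only one of the two criteria met; inactive = mean below limit and not every replicate reaching it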
# Bfl-1 A1 inh – inhibitors of the anti-apoptotic protein A1, read as caspase activation | hit rate 0.066% among 330,000 | AID 2462 | caspase activation, % (concentration not given with the values) | MEF A1-2A-BIM cells, Caspase-Glo 3/7 luminescence, 3 h; percent of clofoctol response, vehicle zero;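 active = over half of replicate activation scores above 10%, or exactly half above 10 with the replicate mean above 10; inconclusive = replicate mean below 10 yet half the replicates above 10; inactive = over half of replicates below 10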
# SUMO Mot1 rescue – SUMOylation pathway inhibition by Mot1-301 growth rescue; hit rate 1% among 320,000; S. cerevisiae Mot1-301 growth rescue, ATP luminescence, 38.5C; percent above DMSO median, 100 means doubled; growth rescue, % at 18.8 µM;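 active = every valid replicate shows activation above 250% relative to neutral control wells; inactive = the rest, any valid replicate at or below 250%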;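 also: OY570 slx delta 5 strain wells were the positive control but not used for scaling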
# * = called active by the depositor; ? = inconclusive; . = no result given.
SMILES,VLA-4 inh,AHR act,Efflux pump mplx,ALR H2O2 inh,Bfl-1 A1 inh,SUMO Mot1 rescue
Cc1cc2cc(C)c(NCCNC(=O)c3ccccc3F)nc2cc1C,5,26,0,8,0,-3
CC(=O)Nc1ccc(SCC(=O)NC(=O)c2ccccc2Br)cc1,14,-2,0,98*,0,-5
COc1cccc(CN(C)C(=O)COc2ccc(C(=O)c3ccc(Cl)cc3)cc2)c1OC,23,-1,0,3,?,3
COc1ccc(NC(=O)CSc2nnc(Cc3cccn3C)n2-c2ccc(F)cc2)cc1,5,1,0,-2,1,1
COc1cc(CNc2ccc(N3CCN(C(C)=O)CC3)cc2)ccc1OCc1ccccc1,-10,0,0,99*,-1,-6
CCS(=O)(=O)N1CCC(C(=O)NCc2ccc(OC)cc2OC)CC1,-6,-2,0,-10,1,254
COc1ccc(NC(=O)CSCC(=O)Nc2sccc2C#N)cc1,-11,27,0,99*,0,-8
CCOc1ccc(NC(=O)CSCc2cnn(-c3ccccc3)c2-n2cccc2)cc1,7,1,0,99*,0,1
COC(=O)Cc1ccc(NC(=S)Nc2ccc(N3CCOCC3)cc2)cc1,7,2,0,89*,0,4
Cc1cc(C(F)F)n2ncc(C(=O)NCCc3ccccc3Cl)c2n1,4,2,0,-4,-1,178
CN(C)Cc1cc(CCNC(=O)c2ccc(Cl)cc2)ccc1O,1,1,0,0,0,-7
O=C(c1cc(Br)c(Br)s1)N1CCN(c2ccccn2)CC1,-4,-15,1,-12,0,3
Cc1ccc2nc(-c3ccccn3)oc2c1,14,61*,0,0,-13,-20
CCOC(=S)SCC(=O)Nc1ncc(C)s1,-2,4,0,99*,0,-7
COc1ccc(NC(=O)c2cc(-c3ccccc3Cl)on2)cc1,0,56*,1,-12,-1,17
O=C(Cn1nc(-c2ccc(Cl)cc2)c2ccccc2c1=O)NCC1CCCO1 (stereo not given),5,2,0,-2,0,333*
O=C(NCc1ccccc1Cl)C1CCCN(S(=O)(=O)c2cccc3nonc23)C1 (stereo not given),-8,14,0,-19,1,10
COc1ccc(N(C(=O)Cn2nnc3ccccc32)C(C(=O)NCc2ccco2)c2ccncc2)cc1 (stereo not given),-1,0,0,.,0,-9
COc1ccc(CNC(=O)C2CC(c3cc(C(F)(F)F)cc(C(F)(F)F)c3)=NO2)cc1 (stereo not given),22,-2,0,1,-1,-4
COc1ccccc1C(=O)Nc1ccc2ccccc2c1,-2,56*,0,-2,-3,1
Cc1[nH]c2ccc(C(=O)N3CCCCC3)cc2c1C,-7,10,0,96*,-2,-3
COc1ccc(C)cc1NC(=O)CN1CCCN(S(=O)(=O)c2ccc(Br)cc2)CC1,-8,-3,0,.,0,-15
COc1ccc(-c2nnc3ccc(SCC(=O)N4CCCC4)nn23)cc1,10,6,0,13,1,8
COc1cc(NC(=O)c2ccccc2)c(OC)cc1NC(=O)Cc1ccc(Br)cc1,-1,5,0,-11,12*,-3
OCc1nnn(-c2cccc(C(F)(F)F)c2)c1CO,0,-1,0,-3,0,-6
SMILES,VLA-4 inh,AHR act,Efflux pump mplx,ALR H2O2 inh,Bfl-1 A1 inh,SUMO Mot1 rescue
CCOC(=O)c1c(NC(=O)CSc2nnc(CNc3ccc(Cl)cc3)o2)sc(C)c1C,9,2,0,84*,1,79
COC(=O)c1ccc(C(=O)NC2CCCc3c2cnn3-c2cc(F)cc(F)c2)nc1 (stereo not given),11,0,0,-2,0,-22
COc1cccc(OCC(Cn2cnc3ccccc32)OC(C)=O)c1 (stereo not given),7,7,0,5,1,10
CC(=O)N=c1sc2ccccc2n1C,11,0,0,-3,1,-3
O=C(Cn1ccnc1)c1ccc(O)c(O)c1,-10,1,0,90*,1,-9
CNc1nnc(SCC(=O)c2cc(C)n(C3CC3)c2C)s1,16,1,0,92*,-1,6
COC(=O)c1ccc(C(=O)OC)c(NC(=O)c2cccnc2)c1,11,2,0,-4,1,-5
O=[N+]([O-])c1ccc(N/N=C/c2cccnc2)cc1,7,-3,0,10,1,256
COc1ccc(C(=O)NC(C)c2ccc(-n3ccnc3)cc2)c(OC)c1 (stereo not given),13,54*,0,1,0,263
COc1ccc(C(=O)Nc2cc(Cl)ccc2-n2cncn2)c(OC)c1OC,11,31,0,3,0,0
Cc1ccc(CNC(=O)CCSCCC(=O)NCc2ccc(C)cc2)cc1,12,0,0,-3,-1,-15
CCOC(=O)c1[nH]c(C)c(C(=O)N2CCN(c3ccc(F)cc3)CC2)c1C,-7,3,0,90*,0,0
O=C(Nc1cccc(Cl)c1)Nc1sccc1-c1nc2ccccc2s1,-5,49*,0,17,-1,-18
COc1cc(C(=O)O)ccc1O,21,0,0,-3,-1,1
Cc1ccc(S(=O)(=O)Nc2ccc(Cl)cc2)cc1NC(=O)Cn1cnc2c1c(=O)n(C)c(=O)n2C,5,1,0,-8,1,-22
O=C(COC(=O)COc1ccccc1[N+](=O)[O-])NC1CCCCC1,4,0,0,1,0,15
N#C/C(=C\c1cccnc1)C(=O)Nc1ccc(Cl)cc1,-8,37,0,98*,-1,1
COc1ccc(-n2c(CNC(=O)c3ccc(S(=O)(=O)N4CCCC4)cc3)n[nH]c2=S)cc1,4,0,0,91*,0,52
CCOC(=O)N1CCC(N(CCN(C)C)C(=S)Nc2ccc(OCC)cc2)CC1,19,-2,0,-2,0,25
Cc1nnc(-c2cnn(C)c2N)n1CCCN(C)C,4,14,0,.,1,15
Cc1cccc(NCCNc2cccc(C)c2)c1,11,-4,0,99*,0,6
O=C(O)c1ccc2c(=O)[nH]c(CCl)nc2c1,9,0,0,1,0,-7
COc1ccc(Oc2nc(SC)nc3ccccc23)cc1,13,7,0,-1,0,476
C=CCOc1ccc(/C=N/Nc2ccccn2)cc1OC,7,55*,0,15,-4,0

# Assay outcomes deposited in PubChem by several laboratories.
